Values joined by “and” are separate entries in the source; they are usually repeats but may differ in a detail not shown here. Equal values may be shown once. The campaign covered roughly 330,000 compounds. About 560 (0.17%) were called active. Another 1% or so got no clear call; they are omitted. Calls follow the shape of the dose curve; as a rule, active = well fitted inhibition curve with a large enough effect; inconclusive = small, poorly fitted or top-dose-only effect, or effect the other way; inactive = flat fitted curve, though single readings scatter. The list comes from a sample in which actives are over-represented; it also holds similar structures and randomly drawn compounds.
What follows are compounds tested against ATP-dependent 6-phosphofructokinase (Trypanosoma brucei brucei) (UniProt O15648) (assay: qHTS Assay to Find Inhibitors of T. brucei phosphofructokinase). Settings: T. brucei PFK, ADP-Glo luminescence; series mostly up to 57.5 µM; activity, negative = inhibition: at the top concentration.
ATP-dependent 6-phosphofructokinase (Trypanosoma brucei brucei), sequence (O15648 whole entry, looked up): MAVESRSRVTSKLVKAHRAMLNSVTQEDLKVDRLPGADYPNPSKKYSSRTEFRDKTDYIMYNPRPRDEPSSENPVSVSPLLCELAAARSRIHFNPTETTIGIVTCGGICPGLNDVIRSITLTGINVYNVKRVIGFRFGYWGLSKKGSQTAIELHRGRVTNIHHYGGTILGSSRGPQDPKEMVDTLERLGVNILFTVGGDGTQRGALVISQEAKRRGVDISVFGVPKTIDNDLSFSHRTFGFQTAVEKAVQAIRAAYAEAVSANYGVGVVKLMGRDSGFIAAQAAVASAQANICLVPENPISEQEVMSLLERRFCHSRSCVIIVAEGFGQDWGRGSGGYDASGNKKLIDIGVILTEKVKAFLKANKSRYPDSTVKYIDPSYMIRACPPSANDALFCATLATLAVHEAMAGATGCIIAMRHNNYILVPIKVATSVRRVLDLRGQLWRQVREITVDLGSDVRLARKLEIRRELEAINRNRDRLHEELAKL
Summary of the method: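 Compounds were pin-transferred as a titration series up to 57 uM into substrate buffer (0.5 mM F6P, 0.1 mM ATP, pH 8.0), then 1.25 nM PFK was added and reactions ran 45 min before ADP-Glo detection.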
Also: nearly all actives have a fitted effect of over 60% in size.
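For activity, negative = inhibition in this document: 0% = uninhibited 1x PFK enzyme wells and -100% = no-enzyme wells.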
Potency is read from the fitted curve at half-maximal effect.

activity, negative = inhibition, inactive:
Cc1ccc2c(c1)N(S(=O)(=O)c1cc(-c3cc(C)no3)ccc1C)CCO2 -4.63%
O=C(Nc1ccncc1)c1ccc([N+](=O)[O-])cc1Cl -2.98%
C=CCOc1ccc(/C=C/C(=O)OCC(=O)NC2CCCCCC2)cc1 1.83%
Cc1ccc(CN(C)Cc2cc(=O)oc3cc(C)c(Cl)cc23)cc1 0.644%
Cc1ccc(-c2nn(-c3ccccc3)cc2C(=O)NCCCN2CCCC2=O)cc1 4.23%
CCOC(=O)c1cnc(SC)nc1Sc1ccc(Cl)cc1Cl -2.53%
COc1ccccc1NS(=O)(=O)N(C)C 0.142%
CCOC(=O)c1c(CNCc2ccccc2F)c2sc(C)cc2n1C -0.233%
Cc1ccc(C(=O)COC(=O)c2cccc(N3C(=O)c4c(C)nc5ccccc5c4C3=O)c2)cc1C -6.05%
Cc1c(C)c(C)c2[nH]c(=S)[nH]c2c1C 4.32%
NC(=O)c1ncc(C(F)(F)F)cc1Oc1ccc(F)cc1 2.27%
Nc1ccc(Nc2cc(O)c3ncccc3c2)cc1 -7.91%
Cc1cc(NS(=O)(=O)c2ccc(NC(=O)C(C)Oc3cccc(C)c3C)cc2)nc(C)n1 (stereo not drawn) -5.56%
CCOCCOC(=O)C1=C(C)N(C)C(=O)NC1c1ccccc1F (stereo not drawn) 0.633%
COc1ccc(N2CCN(S(=O)(=O)c3ccc4c(c3)NC(=O)C(C)C(=O)N4)CC2)cc1 (stereo not drawn) -3.57%
CCOC(=O)C1C(=O)C=C(c2ccc(OC)cc2)CC1c1ccco1 (stereo not drawn) 1.24%
N=C1/C(=C/c2cccn2-c2cccc([N+](=O)[O-])c2)C(=O)N=C2SC=CN12 3.77%
Cc1cc(Nc2cccc(F)c2)n2ncnc2n1 -1.14%
O=C(NC1CCCCC1)c1ccc(CNc2c(N3CCOCC3)c(=O)c2=O)cc1 2.59%
CCOC1CS(=O)(=O)CC1OCC (stereo not drawn) -1.39%
CCOc1ccc(N2C(=O)CSC2=NC#N)cc1 1.09%
O=C(COC(=O)c1cc(=O)[nH]c2ccccc12)NCc1cccc(Cl)c1 -11.9%
O=S(=O)(NC1CCN(S(=O)(=O)c2ccc3c(c2)OCCO3)CC1)c1c(F)cccc1F -4.77%
CC(C)c1ccc(N2CCN(C(=O)c3ccccc3NC(=O)/C=C(\C(=O)O)c3ccccc3)CC2)cc1 0.784%
CCOc1cc(CNn2c(C)nnc2SCC(=O)NC(C)(C)C)ccc1OCC(=O)NC(C)(C)C -0.0385%
CCCCn1c(N)c(N(Cc2ccccc2OC)C(=O)COc2cc(C)ccc2Cl)c(=O)[nH]c1=O 24.8%
CC(C)(C)NC(=O)NC(=O)COC(=O)Cc1c(F)cccc1Cl -0.983%
Cc1cc([N+](=O)[O-])nn1Cc1ccc(F)cc1 -3.17%
COc1ccc(CNC(=O)C(NS(=O)(=O)c2cccc3nsnc23)C(C)C)cc1 (stereo not drawn) -7.82%
NC(=O)c1ccc(Nc2ccc3nonc3c2[N+](=O)[O-])cc1 0.218%
CCc1ccc(N(CC)c2ncnc3nc[nH]c23)cc1 -1.92%
NCCN1CCN2C(=O)CN(C(=O)c3ccccc3)CC12 (stereo not drawn) 0.907%
CC(NC(=O)CCCC1CCCCC1)c1ccc(S(N)(=O)=O)cc1 (stereo not drawn) -0.196%
Cc1cc(C)c(S(=O)(=O)n2cc(C(C)C(N)C(=O)O)c3ccccc32)c(C)c1 (stereo not drawn) -0.251%
O=C(c1ccccn1)c1ncc(C(F)(F)F)cc1Cl -1.9%
COc1ccc(NC(=O)Cn2cc(C(=O)c3ccncc3)c(=O)c3cc(C)ccc32)cc1Cl -0.896%
COc1ccc(C)cc1NC(=O)CCS(=O)(=O)c1cccc2nonc12 0.301%
CCCN(CC(=O)Nc1ccc(OC)c(OC)c1)CC(=O)Nc1ccc(F)c(F)c1F -5.89%
O=C(COC(=O)CNS(=O)(=O)c1ccccc1)NC12CC3CC(CC(C3)C1)C2 -2.55%
NC(=O)Nc1ccccc1C(=O)NCCc1ccccc1 -28.3%
CCOc1ccc(Oc2nc(C)cc(OC)n2)nn1 -6.66%
COC(=O)CN1C(=O)N/C(=C/c2ccc(OC)c(C)c2OC)C1=O -0.685%
CCOc1ccc(NCCC(=O)c2ccc3c(c2)OCO3)cc1 0.639%
Cn1c(=O)c([N+](=O)[O-])c(Oc2ccccc2)c2ccccc21 4.66%
CCN(CC)CCCSc1nc2ccccc2s1 -6.96%
CN(CC(=O)Nc1ccc(F)c(F)c1F)C(=O)C1CC(=O)N(C2CCCC2)C1 (stereo not drawn) 2.52%
Cn1nc(C(F)(F)F)cc1-c1ccc(/C=C(\C#N)C(=O)c2cccc(C(F)(F)F)c2)s1 -2.17%
N/C(=N\OC(=O)CCCC(=O)O)c1ncc(C(F)(F)F)cc1Cl 0.924%
O=C(O)CCN=C1CCc2ccccc2N1 1.34%
CCOc1cc(/C=N/n2cnnc2)c(Br)cc1O -1.74%
NS(=O)(=O)c1ccc(NC(=S)NC(=O)c2cccc(Br)c2)cc1 0.423%
CC(C)(C)OC(=O)C[C@@H]1C/C=C\C[C@@H](CC(=O)N[C@@H](CO)Cc2ccccc2)C(=O)N2CCC[C@H]2COC1=O -0.476%
O=C(COC(=O)c1cc[n+]([O-])cc1)Nc1ccc(Cl)c(C(F)(F)F)c1 -23.6%
CC(NC(=O)c1ccc(S(=O)(=O)Nc2ccccc2)cc1)c1ccc(S(N)(=O)=O)cc1 (stereo not drawn) 4.34%
Cc1c(CCO)c(=O)n(-c2ccccc2)n1S(=O)(=O)c1ccc(F)cc1 2%
C/C(=N/N1CCN(Cc2cccc3ccccc23)CC1)c1cccnc1 6.89%
COCCNC(=O)COc1ccc(N(C)S(=O)(=O)c2ccc3ccccc3c2)cc1 1.54%
O=C(Nc1cc(C(F)(F)F)ccc1Cl)c1cc2nc3c(c(C(F)(F)F)n2n1)CCCC3 -1.59%
COC(=O)c1cccc(NC(=O)CN2CCC(NC(=O)c3cc(OC)c(OC)c(OC)c3)CC2)c1 0.362%
Cc1nc2nc(COc3ccccc3)[nH]n2c(=O)c1C 3.97%
Cc1ccnc(NC(=O)c2ccc(Cl)c([N+](=O)[O-])c2)c1 -21.5%

Potency, active:
Cc1c(CC(=O)N2CCN(C(=O)C3COc4ccccc4O3)CC2)c(=O)oc2c(O)c(O)ccc12 (stereo not drawn) 4.78 µM
Cc1ccc(-c2nn(-c3ccccc3)cc2/C=C2\SC(=S)N(CCCCCC(=O)O)C2=O)o1 4.78 µM
O=C(NCc1ccc(Cl)c(Cl)c1)c1cccnc1 23.9 µM
O=c1[nH]c(=S)[nH]c2[nH]c(=S)[nH]c12 16.9 µM and 13.5 µM
N/C(=N\OC(=O)Nc1ccc(Cl)c(Cl)c1)c1ncc(C(F)(F)F)cc1Cl 13.5 µM
Cc1[nH][nH]c(=O)c1C(c1ccc2c(c1)OCO2)c1c(C)[nH][nH]c1=O 23.9 µM
Nc1ccccc1SC(C[N+](=O)[O-])c1ccccc1 (stereo not drawn) 13.5 µM

From PubChem BioAssay AID485367 (National Center for Advancing Translational Sciences (NCATS), 2010)
